ST2 IL33 inh: IL1RL1 inhibition; AlphaLISA ST2-Fc/biotin-IL-33 interaction, 1 h; Q01638; inhibition, % for hits at 17 µM; AID 1259354; 78,000 tested, 2.3% active; in the data active = inhibition above about 30%
Target sequence (Q01638 whole entry, looked up): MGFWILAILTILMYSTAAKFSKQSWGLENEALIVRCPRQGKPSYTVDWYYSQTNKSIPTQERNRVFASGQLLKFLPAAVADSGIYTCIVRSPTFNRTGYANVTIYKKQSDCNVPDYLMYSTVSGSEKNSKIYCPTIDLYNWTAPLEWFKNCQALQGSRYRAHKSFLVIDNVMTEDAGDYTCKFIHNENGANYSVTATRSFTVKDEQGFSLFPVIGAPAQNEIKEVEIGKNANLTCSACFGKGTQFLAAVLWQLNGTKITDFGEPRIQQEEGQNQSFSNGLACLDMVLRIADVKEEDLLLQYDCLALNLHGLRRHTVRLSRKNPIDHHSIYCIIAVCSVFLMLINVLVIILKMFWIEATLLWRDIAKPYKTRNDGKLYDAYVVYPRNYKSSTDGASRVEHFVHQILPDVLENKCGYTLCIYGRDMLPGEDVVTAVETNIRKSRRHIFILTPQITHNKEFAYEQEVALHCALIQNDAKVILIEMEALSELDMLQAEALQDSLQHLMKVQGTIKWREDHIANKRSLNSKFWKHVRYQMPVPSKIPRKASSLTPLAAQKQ
Starred values were filed as active, the others as inactive; ! = not active in a repeat. The entries come from a sample that favours hits as a whole.

Screening O=C1CCN(C(=O)c2nn(CCc3ccccc3)c3c2CN(C(=O)Cc2cccs2)CC3)CCN1 returned ST2 IL33 inh 33%*.
For Cc1cccc(C2=N/C(=C\c3ccccc3)C(=O)O2)c1 the results were ST2 IL33 inh 46%*.
CCOc1cc(C(Nc2ccccn2)c2ccc3cccnc3c2O)ccc1O (configuration not stated) was read as ST2 IL33 inh inactive.
Screening CCOc1ccc(NC(=O)CC2CCCCC2)cc1 returned ST2 IL33 inh inactive.
O=C(Nc1ccc(F)cc1F)c1cc(-c2ccc(Br)cc2)on1 was read as ST2 IL33 inh inactive.
`O=C(COc1ccc(Br)cc1)Nc1ncc(Cc2ccc(F)cc2)s1` gave ST2 IL33 inh inactive.
For Cc1nc(C(=O)NCC2CCC3(CCN(Cc4c(F)ccc(F)c4F)CC3)O2)cs1 (configuration not stated) the results were ST2 IL33 inh inactive.
CCOC(=O)C1=C(C)OC(N)=C(C#N)C1c1ccc(N(C)C)cc1 (configuration not stated) was read as ST2 IL33 inh inactive.
Screening CC(=O)N1CCN(c2cc(-c3noc([C@@H]4CCCN4Cc4cnc5ccccc5c4)n3)ccn2)CC1 returned ST2 IL33 inh inactive.
For COc1ccc(NS(=O)(=O)c2cc(Br)cc3c2N(C(C)=O)C(C)C3)cc1OC (configuration not stated) the results were ST2 IL33 inh inactive.
Screening CC1CC(C)CN(CCCNC(=O)c2cc3cc4ccc(Cl)cc4nc3o2)C1 (configuration not stated) returned ST2 IL33 inh inactive.
Screening CCOc1ccc(-n2c(=O)[nH]c3ccsc3c2=O)cc1 returned ST2 IL33 inh inactive.
CN(Cc1csc(-c2ccccc2)n1)C(=O)c1cn(-c2ccccc2)nn1 was read as ST2 IL33 inh inactive.
`CC(C)(C)c1[nH]nc2c1C(c1ccccc1Cl)C(C#N)=C(N)O2` (configuration not stated) gave ST2 IL33 inh inactive.
CCN(CCCNC(=O)c1cc2cc3ccc(Cl)cc3nc2o1)c1ccccc1 was read as ST2 IL33 inh 34%*!.
Screening COc1cc(OC)c(C=Nc2ccc(O)cc2)cc1Br returned ST2 IL33 inh 51%*.
For O=C(NCCCN1CCCC1)c1cc2cc3ccc(Cl)cc3nc2o1 the results were ST2 IL33 inh inactive.
For CC(C)CCNS(=O)(=O)c1ccc2c(c1)C(=O)c1cc(S(=O)(=O)NCCC(C)C)ccc1-2 the results were ST2 IL33 inh 36%*.
`Cc1cc(NC(=O)c2ccc(F)cc2)nc2c1c(=O)oc1ccccc12` gave ST2 IL33 inh inactive.
COc1ccc(-n2ncc3c(Nc4cc(OC)ccc4OC)ncnc32)cc1 was read as ST2 IL33 inh inactive.
Cc1ccccc1Cn1c(-c2ccccc2F)nc2ccccc2c1=O was read as ST2 IL33 inh inactive.
`CNc1ccccc1[N+](=O)[O-]` gave ST2 IL33 inh inactive.
Screening CCOc1ccc(NC(=O)CN2CCN(Cc3ccc(F)cc3Cl)S2(=O)=O)cc1 returned ST2 IL33 inh inactive.
`CCOc1ccc(S(=O)(=O)NCc2nc3cccnc3n2Cc2ccccc2Cl)cc1` gave ST2 IL33 inh inactive.
COC(=O)c1sccc1S(=O)(=O)N[C@@H]1CC[C@@H](N)C1 was read as ST2 IL33 inh inactive.
O=[N+]([O-])c1cccc(/C=C/c2ccccn2)c1 was read as ST2 IL33 inh 37%*.
For COc1ccc(C(=O)Nc2sc3c(c2C#N)CC(C)(C)NC3(C)C)cc1 the results were ST2 IL33 inh inactive.
For COc1ccc2nc(SC(=O)c3ccccc3)nc(C)c2c1 the results were ST2 IL33 inh 43%*.
For O=C(c1ccc(Cn2cccn2)o1)N1CC[C@H](CO)[C@H](O)C1 the results were ST2 IL33 inh inactive.
Screening CCCOc1ccc(NC(=O)c2ccc(OC)cc2)cc1 returned ST2 IL33 inh inactive.
COc1cccc(NC(=O)c2cc3cc4ccc(OC)cc4nc3o2)c1 was read as ST2 IL33 inh 38%*.
For N#C/C(=C\c1ccccc1[N+](=O)[O-])c1nc(-c2ccc(Cl)c(Cl)c2)cs1 the results were ST2 IL33 inh inactive.
`CC1(C)CC(=O)C2=C(C1)Nc1[nH]c(=O)[nH]c(=O)c1C2c1ccccc1` (configuration not stated) gave ST2 IL33 inh inactive.
CN(C(=O)Cc1c(C(=O)O)[nH]c2ccc(Cl)cc12)c1ccc(Cl)cc1 was read as ST2 IL33 inh inactive.
For COc1cccc(C(=O)N=c2sc3cc(F)ccc3n2C)c1 the results were ST2 IL33 inh inactive.
`O=C(O)C1(CCCc2ccccc2)CCN(Cc2cccnc2)CC1` gave ST2 IL33 inh inactive.
For NNC(=O)C(=O)Nc1nc(-c2ccc(Br)cc2)cs1 the results were ST2 IL33 inh inactive.
`NS(=O)(=O)c1cc(C(=O)Nc2ccccc2)c(Cl)cc1Cl` gave ST2 IL33 inh inactive.
`Cc1cccc(NC(c2ccc(F)cc2)c2ccc3cccnc3c2O)n1` (configuration not stated) gave ST2 IL33 inh 30%*.
For O=C(c1ccsc1)N1CCC2(CCCN(Cc3cccc(F)c3F)C2=O)C1 (configuration not stated) the results were ST2 IL33 inh inactive.
Screening O=C(NC1CCCCCCC1)c1ccccc1 returned ST2 IL33 inh inactive.
O=C1NC(=Nc2ccccc2)S/C1=C/c1ccc(F)c(Br)c1 was read as ST2 IL33 inh 43%*.
`CSc1ccc(CN(C)C2CCN(C)CC2)cc1` gave ST2 IL33 inh inactive.
For CC(C)OCCCNC(=O)c1cc2cc3ccc(Cl)cc3nc2o1 the results were ST2 IL33 inh inactive.
Screening COc1cc(OC)c(OC)cc1/C=C1\N=C(c2ccc(OC)c([N+](=O)[O-])c2)OC1=O returned ST2 IL33 inh inactive.
Screening CCOc1ccc(C(=O)Nc2nc3ccc4sc(C)nc4c3s2)cc1 returned ST2 IL33 inh inactive.
`Fc1ccccc1OCC1CCCN(Cc2nc(-c3cccs3)no2)C1` (configuration not stated) gave ST2 IL33 inh inactive.
`COc1ccc(C(=O)Nc2cccc(-c3nc4ncccc4o3)c2)cc1Cl` gave ST2 IL33 inh inactive.
O=C(c1ccccn1)C1CCCN(C(=O)Cn2nnnc2CN2CCCC2)C1 (configuration not stated) was read as ST2 IL33 inh inactive.
Screening CCCOc1ccc(/C=c2\sc3nc(=O)c(C)nn3c2=O)cc1 returned ST2 IL33 inh inactive.
For CSc1nc2ccc(NC(=O)c3ccccc3F)cc2s1 the results were ST2 IL33 inh inactive.
Screening CC(C)(C)C1CCc2c(sc(NC(=O)COc3ccc(F)cc3)c2C(N)=O)C1 (configuration not stated) returned ST2 IL33 inh inactive.
For Cc1nccn1-c1ccc(Cn2ccnc2-c2ccc(S(C)(=O)=O)cc2)cc1 the results were ST2 IL33 inh inactive.
Screening COc1ccccc1NC1=CC(=NS(=O)(=O)c2ccc(Cl)cc2)c2ccccc2C1=O returned ST2 IL33 inh 95%*.
Screening Cc1cc2c(c(=O)o1)C(c1ccccc1OCc1ccccc1Cl)C(C#N)=C(N)O2 (configuration not stated) returned ST2 IL33 inh inactive.
Screening CN(Cc1ccccc1)c1ncccc1CNC(=O)C1(C)CCCO1 (configuration not stated) returned ST2 IL33 inh 35%*.
`CCN(CC)CC(O)COc1cc([N+](=O)[O-])ccc1N1CCCC1` (configuration not stated) gave ST2 IL33 inh inactive.
For COc1cc(CN2CCC(N3CCCCC3)CC2)c([N+](=O)[O-])cc1OC the results were ST2 IL33 inh inactive.

Source: PubChem
